# Laboratory results published in the supplement of paper PMC4466140.
# B1: unnamed (peptide)
# chain: VYTRTAFQIPGDDKI
# B2: unnamed (peptide)
# chain: NNFYRPLLRSVLVLL
# Target: AgAbp1
# Experiment: SPOT peptide array binding signal intensity (averaged, normalized) (arbitrary units (background-subtracted, floor 0; scale differs between SH3 domains)); higher = stronger binding of the SH3 domain to the peptide
# Method in brief: (§1)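 Four yeast species supplied the SH3 domains, which were expressed as GST fusions in E. coli BL21(DE3) and purified on glutathione Sepharose. Incubation with cellulose membranes carrying synthetic 15-mer peptides, cysteines exchanged for serines, ran overnight at 4°C at 10 μg/ml in TBS-based blocking buffer. Binding signal is reported as normalized, background-subtracted spot intensity averaged over replicates, in arbitrary units not shared between domains.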
row,Binder,SPOT peptide array binding signal intensity
1,B1,≤ 0

# Target: AgBbc1
# Experiment: as above
# Method in brief: as §1
row,Binder,SPOT peptide array binding signal intensity
1,B1,≤ 0

# Target: AgBem1-D1
# Experiment: as above
# Method in brief: as §1
row,Binder,SPOT peptide array binding signal intensity
1,B1,≤ 0

# Target: AgBzz1-D1
# Experiment: as above
# Method in brief: as §1
row,Binder,SPOT peptide array binding signal intensity
1,B1,29

# Target: AgBzz1-D2
# Experiment: as above
# Method in brief: as §1
row,Binder,SPOT peptide array binding signal intensity
1,B1,20

# Target: AgCyk3
# Experiment: as above
# Method in brief: as §1
row,Binder,SPOT peptide array binding signal intensity
1,B1,0.5

# Target: AgFus1
# Experiment: as above
# Method in brief: as §1
row,Binder,SPOT peptide array binding signal intensity
1,B1,≤ 0

# Target: AgHof1
# Experiment: as above
# Method in brief: as §1
row,Binder,SPOT peptide array binding signal intensity
1,B1,10

# Target: AgHse1
# Experiment: as above
# Method in brief: as §1
row,Binder,SPOT peptide array binding signal intensity
1,B1,≤ 0

# Target: AgLsb1
# Experiment: as above
# Method in brief: as §1
row,Binder,SPOT peptide array binding signal intensity
1,B1,474

# Target: AgLsb4
# Experiment: as above
# Method in brief: as §1
row,Binder,SPOT peptide array binding signal intensity
1,B1,≤ 0

# Target: AgMyo5
# Experiment: as above
# Method in brief: as §1
row,Binder,SPOT peptide array binding signal intensity
1,B1,≤ 0

# Target: AgNbp2
# Experiment: as above
# Method in brief: as §1
row,Binder,SPOT peptide array binding signal intensity
1,B1,≤ 0

# Target: AgRvs167
# Experiment: as above
# Method in brief: as §1
row,Binder,SPOT peptide array binding signal intensity
1,B1,0.333

# Target: AgSho1
# Experiment: as above
# Method in brief: as §1
row,Binder,SPOT peptide array binding signal intensity
1,B1,≤ 0

# Target: AgSla1-D1-D2
# Experiment: as above
# Method in brief: as §1
row,Binder,SPOT peptide array binding signal intensity
1,B1,≤ 0

# Target: AgSla1-D3
# Experiment: as above
# Method in brief: as §1
row,Binder,SPOT peptide array binding signal intensity
1,B1,≤ 0

# Target: CaAbp1-D1
# Experiment: as above
# Method in brief: as §1
row,Binder,SPOT peptide array binding signal intensity
1,B1,≤ 0

# Target: CaAbp1-D2
# Experiment: as above
# Method in brief: as §1
row,Binder,SPOT peptide array binding signal intensity
1,B1,≤ 0

# Target: CaBbc1
# Experiment: as above
# Method in brief: as §1
row,Binder,SPOT peptide array binding signal intensity
1,B1,3

# Target: CaBem1-D1
# Experiment: as above
# Method in brief: as §1
row,Binder,SPOT peptide array binding signal intensity
1,B1,≤ 0

# Target: CaBzz1-D1
# Experiment: as above
# Method in brief: as §1
row,Binder,SPOT peptide array binding signal intensity
1,B1,83.5

# Target: CaBzz1-D2
# Experiment: as above
# Method in brief: as §1
row,Binder,SPOT peptide array binding signal intensity
1,B1,26

# Target: CaCyk3
# Experiment: as above
# Method in brief: as §1
row,Binder,SPOT peptide array binding signal intensity
1,B1,≤ 0

# Target: CaFus1
# Experiment: as above
# Method in brief: as §1
row,Binder,SPOT peptide array binding signal intensity
1,B1,≤ 0

# Target: CaHof1
# Experiment: as above
# Method in brief: as §1
row,Binder,SPOT peptide array binding signal intensity
1,B1,≤ 0

# Target: CaHse1
# Experiment: as above
# Method in brief: as §1
row,Binder,SPOT peptide array binding signal intensity
1,B1,≤ 0

# Target: CaLsb1
# Experiment: as above
# Method in brief: as §1
row,Binder,SPOT peptide array binding signal intensity
1,B1,184

# Target: CaLsb4
# Experiment: as above
# Method in brief: as §1
row,Binder,SPOT peptide array binding signal intensity
1,B1,≤ 0

# Target: CaMyo5
# Experiment: as above
# Method in brief: as §1
row,Binder,SPOT peptide array binding signal intensity
1,B1,≤ 0

# Target: CaNbp2
# Experiment: as above
# Method in brief: as §1
row,Binder,SPOT peptide array binding signal intensity
1,B1,≤ 0

# Target: CaRvs167
# Experiment: as above
# Method in brief: as §1
row,Binder,SPOT peptide array binding signal intensity
1,B1,0.833

# Target: CaRvs167-3
# Experiment: as above
# Method in brief: as §1
row,Binder,SPOT peptide array binding signal intensity
1,B1,3.25

# Target: CaSho1
# Experiment: as above
# Method in brief: as §1
row,Binder,SPOT peptide array binding signal intensity
1,B1,≤ 0

# Target: CaSla1-D1-D2
# Experiment: as above
# Method in brief: as §1
row,Binder,SPOT peptide array binding signal intensity
1,B1,≤ 0

# Target: CaSla1-D3
# Experiment: as above
# Method in brief: as §1
row,Binder,SPOT peptide array binding signal intensity
1,B1,0.5

# Target: ScAbp1
# Experiment: as above
# Method in brief: as §1
row,Binder,SPOT peptide array binding signal intensity
1,B1,≤ 0

# Target: ScBbc1
# Experiment: as above
# Method in brief: as §1
row,Binder,SPOT peptide array binding signal intensity
1,B1,≤ 0

# Target: ScBem1-D1
# Experiment: as above
# Method in brief: as §1
row,Binder,SPOT peptide array binding signal intensity
1,B1,8

# Target: ScBzz1-D1
# Experiment: as above
# Method in brief: as §1
row,Binder,SPOT peptide array binding signal intensity
1,B1,17.5

# Target: ScBzz1-D2
# Experiment: as above
# Method in brief: as §1
row,Binder,SPOT peptide array binding signal intensity
1,B1,22.5

# Target: ScCyk3
# Experiment: as above
# Method in brief: as §1
row,Binder,SPOT peptide array binding signal intensity
1,B1,≤ 0

# Target: ScFus1
# Experiment: as above
# Method in brief: as §1
row,Binder,SPOT peptide array binding signal intensity
1,B1,≤ 0

# Target: ScHof1
# Experiment: as above
# Method in brief: as §1
row,Binder,SPOT peptide array binding signal intensity
1,B1,≤ 0

# Target: ScHse1
# Experiment: as above
# Method in brief: as §1
row,Binder,SPOT peptide array binding signal intensity
1,B1,≤ 0

# Target: ScLsb1
# Experiment: as above
# Method in brief: as §1
row,Binder,SPOT peptide array binding signal intensity
1,B1,601

# Target: ScLsb2
# Experiment: as above
# Method in brief: as §1
row,Binder,SPOT peptide array binding signal intensity
1,B1,895

# Target: ScLsb3
# Experiment: as above
# Method in brief: as §1
row,Binder,SPOT peptide array binding signal intensity
1,B1,≤ 0

# Target: ScLsb4
# Experiment: as above
# Method in brief: as §1
row,Binder,SPOT peptide array binding signal intensity
1,B1,≤ 0

# Target: ScMyo3
# Experiment: as above
# Method in brief: as §1
row,Binder,SPOT peptide array binding signal intensity
1,B1,0.5

# Target: ScMyo5
# Experiment: as above
# Method in brief: as §1
row,Binder,SPOT peptide array binding signal intensity
1,B1,≤ 0

# Target: ScNbp2
# Experiment: as above
# Method in brief: as §1
row,Binder,SPOT peptide array binding signal intensity
1,B1,≤ 0

# Target: ScPex13
# Experiment: as above
# Method in brief: as §1
row,Binder,SPOT peptide array binding signal intensity
1,B1,≤ 0

# Target: ScRvs167
# Experiment: as above
# Method in brief: as §1
row,Binder,SPOT peptide array binding signal intensity
1,B1,1.83

# Target: ScSho1
# Experiment: as above
# Method in brief: as §1
row,Binder,SPOT peptide array binding signal intensity
1,B1,≤ 0

# Target: ScSla1-D1-D2
# Experiment: as above
# Method in brief: as §1
row,Binder,SPOT peptide array binding signal intensity
1,B1,≤ 0

# Target: ScSla1-D3
# Experiment: as above
# Method in brief: as §1
row,Binder,SPOT peptide array binding signal intensity
1,B1,10.5

# Target: SpAbp1-D1
# Experiment: as above
# Method in brief: as §1
row,Binder,SPOT peptide array binding signal intensity
1,B1,1

# Target: SpBbc1
# Experiment: as above
# Method in brief: as §1
row,Binder,SPOT peptide array binding signal intensity
1,B1,≤ 0

# Target: SpBzz1-D1
# Experiment: as above
# Method in brief: as §1
row,Binder,SPOT peptide array binding signal intensity
1,B1,75.5

# Target: SpBzz1-D2
# Experiment: as above
# Method in brief: as §1
row,Binder,SPOT peptide array binding signal intensity
1,B1,≤ 0
2,B2,0.5

# Target: SpCyk3
# Experiment: as above
# Method in brief: as §1
row,Binder,SPOT peptide array binding signal intensity
1,B1,≤ 0
2,B2,6.5

# Target: SpHof1
# Experiment: as above
# Method in brief: as §1
row,Binder,SPOT peptide array binding signal intensity
1,B1,≤ 0
2,B2,3

# Target: SpHof1-2
# Experiment: as above
# Method in brief: as §1
row,Binder,SPOT peptide array binding signal intensity
1,B1,≤ 0
2,B2,4

# Target: SpHof1-3
# Experiment: as above
# Method in brief: as §1
row,Binder,SPOT peptide array binding signal intensity
1,B1,≤ 0
2,B2,366

# Target: SpHse1
# Experiment: as above
# Method in brief: as §1
row,Binder,SPOT peptide array binding signal intensity
1,B1,≤ 0
2,B2,1050

# Target: SpLsb1
# Experiment: as above
# Method in brief: as §1
row,Binder,SPOT peptide array binding signal intensity
1,B1,68.5
2,B2,≤ 0

# Target: SpLsb4
# Experiment: as above
# Method in brief: as §1
row,Binder,SPOT peptide array binding signal intensity
1,B1,≤ 0
2,B2,≤ 0

# Target: SpMyo1
# Experiment: as above
# Method in brief: as §1
row,Binder,SPOT peptide array binding signal intensity
1,B1,3.5
2,B2,≤ 0

# Target: SpNbp2
# Experiment: as above
# Method in brief: as §1
row,Binder,SPOT peptide array binding signal intensity
1,B1,7
2,B2,0.5

# Target: SpPex13
# Experiment: as above
# Method in brief: as §1
row,Binder,SPOT peptide array binding signal intensity
1,B1,≤ 0
2,B2,5.5

# Target: SpRvs167
# Experiment: as above
# Method in brief: as §1
row,Binder,SPOT peptide array binding signal intensity
1,B1,0.333
2,B2,0.667

# Target: SpSla1-D1-D2
# Experiment: as above
# Method in brief: as §1
row,Binder,SPOT peptide array binding signal intensity
1,B1,2
2,B2,4

# Target: SpSla1-D3
# Experiment: as above
# Method in brief: as §1
row,Binder,SPOT peptide array binding signal intensity
1,B1,≤ 0
2,B2,≤ 0
